The values that follow come from PubChem BioAssay (EPA / NIEHS).

The nature of test [1]: CCTE_Simmons_MITO_inhib_resp_rate: CCTE's HepG2 Seahorse XF Respirometric Screening Assay at Inhibited Respiratory State [full ETC block], Simmons Lab (AID 2284006). The conditions noted are these: actives raise or lower the signal. Put shortly:
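Inhibited respiration was taken as HepG2 oxygen consumption after rotenone/antimycin A, which followed test-compound and FCCP injections. Chemicals were tested at seven final concentrations from 125 nM to 100 uM. Activity was fitted bidirectionally relative to DMSO.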

Test [2] can be described thus: CCTE_Simmons_MITO_viability: CellTiter-Glo Viability Assessment for CCTE's HepG2 Seahorse XF Respirometric Screening Assay [post-hoc], Simmons Lab (AID 2284007; active = hit-call score of the fitted dose curve at least 0.9, where 1 is the maximum;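 for AC50: cells exposed to chemical for 90 min before the ATP read; actives lower ATP signal relative to DMSO baseline meaning reduced viability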). The method in brief:
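HepG2 cells; test chemical 7 conc. (125 nM–100 uM final) × 90 min; then luminescent ATP detection. DMSO vehicle. Positive control dichlone, 8 conc. from 10 nM to 100 uM final. Loss-of-signal endpoint.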
For orientation: ATP-based viability assays read luminescence as a measure of living cells.

Test [3] can be described thus: CCTE_Harrill_HTTr_Viability_MCF7: CCTE's 6-hour Cell Viability Assessment for the High-Throughput Transcriptomics (HTTr) Platform, in MCF-7 cells cultured in DMEM + 10% fetal bovine serum, Harrill Lab (AID 2284010). Put shortly:
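Viability measured through PI dye exclusion by high-content imaging at 6 h post-dosing.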

Test [4] in a line: CCTE_Harrill_HTTr_Apoptosis_MCF7: CCTE's 6-hour Apoptosis Assessment for the High-Throughput Transcriptomics (HTTr) Platform, in MCF-7 cells cultured in DMEM + 10% fetal bovine serum, Harrill Lab (AID 2284011). Put shortly:
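Apoptosis in MCF-7 cells grown in DMEM with 10% fetal bovine serum was scored after a six hour exposure by high content imaging of caspase-3/7 activation (CellEvent Caspase 3/7 Green), with DMSO serving as negative control and baseline.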

The nature of test [5]: CCTE_Harrill_HTTr_CellCount_MCF7: CCTE's Cell Proliferation Assessment for the High-Throughput Transcriptomics (HTTr) Platform, Harrill Lab (AID 2284012; active = hit-call score of the fitted dose curve at least 0.9, where 1 is the maximum;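 note: count of Hoechst-stained nuclei per well by high-content imaging in MCF-7 cells; cells exposed to compound for six hours; intended direction is loss of nuclei count meaning fewer cells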). Put shortly:
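Nuclei counting (Hoechst, high content imaging) in MCF-7 after a 6 h treatment at eight concentrations. Activity fitted bidirectionally, DMSO as negative control.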

Test [6] can be described thus: CCTE_Shafer_MEA_acute_spike_number: CCTE's Neural Acute Assay for Total Number of Spikes, Shafer Lab (AID 2284008).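 Note: curve fitted for decrease in spike count so AC50 reflects inhibitors.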 Put shortly:
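Using an adaptive detector set to 8x rms noise, spikes were counted in 40-min windows before and after compound addition (0.03-40 uM) to rat cortical networks at 37 C; the well-level change from baseline was analysed relative to DMSO.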

Test [7] is described as follows: CCTE_Shafer_MEA_acute_firing_rate_mean: CCTE's Neural Acute Assay for Mean Firing Rate, Shafer Lab (AID 2284009).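 Note: analyzed for loss of signal so actives lower firing rate relative to DMSO.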 The method in brief:
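Percent change in well-mean firing rate was derived from extracellular spikes detected at 8x rms noise (300-5000 Hz band-pass) before and after a 40-min compound exposure. Cultures were primary rat cortical neurons, tested at 0.03-40 uM.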

Test [8] is described as follows: CCTE_Shafer_MEA_acute_burst_number: CCTE's Neural Acute Assay for Single-Electrode Bursts, Shafer Lab (AID 2284013). The method in brief:
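Spontaneous network activity of primary rat cortical neurons was recorded extracellularly on microelectrode arrays at 37 C, with 40-min periods before and during exposure to 0.03-40 uM compound on DIV 13 or 15.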

A short description of test [9]: CCTE_Shafer_MEA_acute_burst_duration_mean: CCTE's Neural Acute Assay for Mean Burst Duration, Shafer Lab (AID 2284014).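 Note: hits are decreases in mean burst duration relative to DMSO controls.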 The method in brief:
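Read-out is the per-well percent change in mean burst duration (first to last spike within a single-electrode burst) between 40-min recordings before and after compound. Cultures were primary rat cortical neurons on MEAs, dosed at 0.03-40 uM on DIV 13 or 15.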

A short description of test [10]: CCTE_Shafer_MEA_acute_per_burst_spike_number_mean: CCTE's Neural Acute Assay for Average Number of Spikes Per Burst, Shafer Lab (AID 2284015).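 Note: hits are decreases in mean spikes per burst versus baseline.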 The method in brief: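 Percent change in mean spikes per single-electrode burst is compared between a 40 min baseline and a 40 min recording with compound (0.03-40 uM). Cultures were rat cortical neurons on MEA plates at DIV 13 or 15, recorded at 37 C, with DMSO as the negative control.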

Test [11] in a line: CCTE_Shafer_MEA_acute_interburst_interval_mean: CCTE's Neural Acute Assay for Mean Interburst Interval, Shafer Lab (AID 2284016).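 Note: percent change of mean interburst interval versus each well's own pre-dose baseline; curves fitted for decrease in interburst interval relative to DMSO.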 Put shortly: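 Percent change in mean single-electrode interburst interval was calculated per well from 40 min recordings before and after compound (0.03-40 uM). Recordings were made at 37 C on rat cortical cultures at DIV 13 or 15, with spikes detected at 8x rms threshold.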

Test [12] can be described thus: CCTE_Shafer_MEA_acute_burst_percentage_mean: CCTE's Neural Acute Assay for Percentage of Spikes in a Burst, Shafer Lab (AID 2284017).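 Note: curve fitted for loss of signal so potency reflects decreased burst percentage.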 Put shortly:
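Well-level mean burst percentage from a 40-min recording after compound (0.03-40 uM) expressed as percent change from a 40-min baseline at 37C. Cultures: primary rat cortical neurons on MEA, dosed on DIV 13 or 15; fitted downward relative to DMSO.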

Test [13] is described as follows: CCTE_Shafer_MEA_acute_burst_percentage_std: CCTE's Neural Acute Assay for Standard Deviation of Burst Percentage, Shafer Lab (AID 2284018).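 Note: fitted in the negative direction so actives lower burst percentage SD.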 The method in brief:
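Value is percent change from baseline in the across-electrode SD of spikes-in-bursts percentage, wells with >/= 10 active electrodes. Acute 40-min exposure to 0.03-40 uM on DIV 13 or 15 rat cortical cultures, recorded at 37 C after 40-min baseline.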

Test [14] can be described thus: CCTE_Shafer_MEA_acute_per_network_burst_spike_number_mean: CCTE's Neural Acute Assay for Average Number of Spikes in a Network Burst, Shafer Lab (AID 2284019).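 For AC50: curve fitted for loss of signal so actives reduce spikes per network burst.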 The method in brief:
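Read-out is mean spike count per network burst, taken as percent change between a 40-min pre-exposure and a 40-min post-exposure recording per well. Rat primary cortical neurons on MEAs at 37 C, DIV 13 or 15; compounds at 0.03-40 uM.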

Test [15] can be described thus: CCTE_Shafer_MEA_acute_per_network_burst_spike_number_std: CCTE's Neural Acute Assay for Standard Deviation of Number of Spikes in a Network Burst, Shafer Lab (AID 2284020).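 Note: fitted for decrease in spike-number SD versus DMSO so actives lower it.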 Put shortly: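 Spontaneous network activity of primary rat cortical neurons is recorded extracellularly before and after a 40-min compound exposure (0.03-40 uM) at 37 C. The endpoint is the well's percent change in burst spike-number SD.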

Test [16] is described as follows: CCTE_Shafer_MEA_acute_per_network_burst_electrodes_number_mean: CCTE's Neural Acute Assay for Mean Number of Electrodes in a Network Burst, Shafer Lab (AID 2284021).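 Note: curves fitted for decreases only so hits reduce electrodes per burst.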 Put shortly: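 Percent change from baseline in average electrode count per network burst, rat cortical cultures on 48-well MEAs; 40-min recordings each side of exposure, DIV 13 or 15; threshold 8x rms noise; DMSO as negative control.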

Test [17] is described as follows: CCTE_Shafer_MEA_acute_network_burst_percentage: CCTE's Neural Acute Assay for Percentage of Network Bursts, Shafer Lab (AID 2284022).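 Note: curves fitted for loss so actives lower network burst percentage.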 Put shortly: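 On DIV 13 or 15, at least three wells of rat cortical neurons per compound are dosed at 0.03-40 uM. Spontaneous firing is detected at 8x rms noise for 40 min before and after dosing at 37 C. The percent change in network-burst spike share is reported.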

Test [18] can be described thus: CCTE_Shafer_MEA_acute_cross_correlation_area: CCTE's Neural Acute Assay for Area of Cross Correlation, Shafer Lab (AID 2284024).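 Note: area under pooled inter-electrode spike cross-correlation near zero lag as percent change from own baseline; curves fitted for loss of cross-correlation area so actives lower synchrony.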 The method in brief:
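Extracellular recordings from cultured rat cortical neurons measure network synchrony as cross-correlation area; each well's post-compound value (0.03-40 uM, 40 min) is compared with its own 40 min baseline to give percent change.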

Records with an inconclusive call do not appear. Active and inactive are the calls of the source. Rule for the calls, unless noted: active = hit-call score of the fitted dose curve at least 0.9, where 1 is the maximum; inactive = score below 0.9.

In the case of `CCCCCCCCCC(=O)O`, the compound was classed as inactive in test [1], in test [2], in [3], in test [4] and in [5].

As for `CCN(Cc1cccnc1)C(=O)c1cccc(Cl)c1[C@]1(C)C(=O)N(Cc2ccc(OC)cc2OC)c2ccc(Cl)cc21`, the compound was classed as inactive in test [1], in [2], in [3] and in [4].

For orientation: AC50 means the midpoint of the concentration-response curve, whichever way the signal moves. Take `CN(C)c1ccc(C(=C2C=CC(=[N+](C)C)C=C2)c2ccc(N(C)C)cc2)cc1`: the concentration at half-maximal activity (AC50) in test [1] is 61.6 µM (active); in test [2], 21.4 µM (active); in test [6] it was 0.416 µM (active); in [7], 0.406 µM (active); in [3], 14.4 µM (active); in [8], 0.348 µM (active). Further, the AC50 is 2.07 µM (active) in [12], 2.72 µM (active) in [13], 2.78 µM (active) in test [15] and 2.27 µM (active) in test [17]. Also, the outcome in test [4], in [5], in test [9], in test [10], in test [11] and in test [14] was inactive. The result in [16] was inactive.

As to `CCN(CC)C(=O)c1cc(S(=O)(=O)Cc2ccccc2)c(N2CCC(c3ccccc3)CC2)cc1N(CC)CCN(C)C`, the AC50 in test [6] is 3.04 µM (active); in test [7] it was 3.04 µM (active); in [9], 0.553 µM (active); in test [10] it was 1.54 µM (active); in [12], 13 µM (active); in [14], 1.57 µM (active). Moreover, in [17], the half-maximal activity concentration (AC50) is 13.3 µM (active). In addition, the outcome in test [3], in test [4], in [5], in test [8], in test [11] and in test [13] was inactive. For the same compound, the compound was called inactive in test [15], in [16] and in test [18].

On to `CCCCCCCCCCCO`, for which the result in [1], in [3], in test [4] and in test [5] was inactive.

On to `CCCCCCCCOC(=O)c1cc(O)c(O)c(O)c1`, for which the outcome in [1], in test [3], in test [4], in [5], in test [9] and in test [10] was inactive. Besides, the outcome in test [11] and in test [14] was inactive. Besides, the AC50 was 4.46 µM (active) in [6]; 4.46 µM (active) in [7]; 4.91 µM (active) in test [8]; 5.8 µM (active) in test [12]; 7.82 µM (active) in test [13]; 7.51 µM (active) in [15]. The results for the AC50 in test [16] and in [17] were 8.24 µM (active) and 9.35 µM (active), respectively.

As for `O=C(O)Cc1cc(I)c(Oc2ccc(O)c(I)c2)c(I)c1`, the result in test [1], in [2], in test [3], in [4] and in test [5] was inactive.

On to `CC1(C)NC(=O)N(c2ccc([N+](=O)[O-])c(C(F)(F)F)c2)C1=O`, for which the call in test [1], in test [2], in test [3] and in [4] was inactive.

Take `CN(C[C@@H](CC[N+]12CCC(C3CCCCC3)(CC1)CC2)c1ccc(Cl)c(Cl)c1)C(=O)c1cc(C(F)(F)F)cc(C(F)(F)F)c1`: the AC50 in test [6] is 0.273 µM (active); in test [7] it was 0.273 µM (active); in test [3] it was 78.6 µM (active); in [4], 42.5 µM (active); in [8], 0.249 µM (active); in test [9], 1.19 µM (active). In addition, the AC50 in test [10] is 1.14 µM (active); in [12] it was 8.36 µM (active); in test [13] it was 2.53 µM (active); in [15], 8.89 µM (active); in test [16], 5 µM (active); in [17], 8.37 µM (active). Further, the compound was classed as inactive in test [5], in [11], in test [14] and in test [18].
